Measured values from PubChem BioAssay (EPA / NIEHS).
Calls of active or inactive are those of the source. Rule for the calls: active = hit-call score of the fitted dose curve at least 0.9, where 1 is the maximum; inactive = score below 0.9.

Assays:
[1] = ATG_E_Box_CIS: Attagene CIS-FACTORIAL HepG2 Assay for human Enhancer Box (E-box) (AID 2282936); conditions: HepG2 E-box cis-reporter transcription, actives raise or lower the signal
Method in brief: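 Transiently transfected HepG2, endogenous TF-driven reporters, 24 h dosing. Readout: RT-PCR plus capillary electrophoresis of fluorescent reporter fragments. Gain or loss of signal fitted bidirectionally against DMSO baseline.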

[2] = ATG_M_61_CIS: Attagene CIS-FACTORIAL HepG2 Assay for M61 Transcription Factor (Internal Marker) (AID 2282937); conditions: HepG2 Attagene CIS-FACTORIAL M61 internal marker reporter; actives raise or lower the signal
Method in brief: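 Multiplexed reporter mRNA assay, HepG2 human hepatoma cells, 24 h treatment. Signal: FAM-labelled, HpaI-digested RT-PCR fragments by CE. Fit: bidirectional, baseline DMSO.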

[3] = ATG_EGR_CIS: Attagene CIS-FACTORIAL HepG2 Assay for human Early Growth Response 1 (EGR1) (AID 2282938); conditions: HepG2 Attagene CIS-FACTORIAL EGR reporter mRNA; actives raise or lower the signal
Method in brief: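 Multiplexed cis-reporter system in human hepatoma HepG2 cells, transiently transfected. Cells are dosed for 24 h; reporter transcripts are amplified, fluorescently tagged and sized by capillary electrophoresis, with DMSO as negative control.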

[4] = ATG_M_19_CIS: Attagene CIS-FACTORIAL HepG2 Assay for M19 Transcription Factor (Internal Marker) (AID 2282939); conditions: HepG2 Attagene CIS-FACTORIAL M19 internal marker reporter; actives raise or lower the signal
Method in brief: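 Following a 24 h exposure, RNA from transfected HepG2 cells was reverse-transcribed, PCR-amplified with reporter-specific primers, end-labelled with 6-FAM and HpaI-digested before capillary separation. Values represent gain or loss versus DMSO.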

[5] = ATG_Ets_CIS: Attagene CIS-FACTORIAL HepG2 Assay for human Erythroblast Transformation Specific (ETS) (AID 2282941); conditions: HepG2 ETS cis-reporter transcription, actives raise or lower the signal
Method in brief: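 Endogenous transcription factor activity read as reporter mRNA via RT-PCR and capillary electrophoresis, with gain or loss fitted bidirectionally against DMSO. Human HepG2 liver cells, transiently transfected CIS reporter constructs, 24 h exposure.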

[6] = target: Hepatocyte nuclear factor 3-beta (Homo sapiens) (UniProt Q9Y261); test: ATG_FoxA2_CIS: Attagene CIS-FACTORIAL HepG2 Assay for human Forkhead box A2 (FOXA2) (AID 2282942); conditions: HepG2 cis-reporter transcription factor activity, 24 h; actives raise or lower the signal
Sequence of Hepatocyte nuclear factor 3-beta (Homo sapiens) (Q9Y261 whole entry, looked up): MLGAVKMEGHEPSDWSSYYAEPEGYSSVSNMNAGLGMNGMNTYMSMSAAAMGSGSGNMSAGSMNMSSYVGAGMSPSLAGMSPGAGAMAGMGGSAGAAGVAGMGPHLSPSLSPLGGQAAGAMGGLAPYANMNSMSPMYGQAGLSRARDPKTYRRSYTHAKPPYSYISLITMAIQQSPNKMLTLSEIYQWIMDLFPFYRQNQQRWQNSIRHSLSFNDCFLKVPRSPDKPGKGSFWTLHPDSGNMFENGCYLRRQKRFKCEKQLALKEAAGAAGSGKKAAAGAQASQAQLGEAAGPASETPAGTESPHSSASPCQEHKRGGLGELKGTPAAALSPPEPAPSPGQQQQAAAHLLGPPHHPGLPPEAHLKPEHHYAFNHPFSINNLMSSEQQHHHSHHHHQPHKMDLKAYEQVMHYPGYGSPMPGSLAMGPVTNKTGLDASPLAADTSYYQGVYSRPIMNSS
Method in brief: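 Multiplexed cis-element reporter assay in transiently transfected HepG2. Twenty-four hours post-dosing, RNA was reverse-transcribed, amplified, FAM-labelled, HpaI-digested and separated by CE. Activity gain or loss relative to DMSO.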

[7] = ATG_GATA_CIS: Attagene CIS-FACTORIAL HepG2 Assay for human GATA Binding Protein (AID 2282944); conditions: HepG2 GATA cis-element reporter, Attagene multiplex mRNA; actives raise or lower the signal
Method in brief: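 DMSO serves as negative control and baseline for bidirectional fitting of reporter mRNA changes. HepG2 cells bearing transiently transfected cis-promoter reporters were exposed 24 h; transcripts detected via RT-PCR and capillary electrophoresis.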

[8] = ATG_GLI_CIS: Attagene CIS-FACTORIAL HepG2 Assay for human Zinc Finger Protein GLI1 (AID 2282945); conditions: HepG2, Attagene cis-factorial reporter mRNA, GLI element; actives raise or lower the signal
Method in brief: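 Transiently transfected HepG2 cells report endogenous transcription factor activity via cis-element-driven reporter units. After 24 h compound exposure, reporter mRNA was measured by RT-PCR with capillary electrophoresis; bidirectional fitting against DMSO baseline.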

[9] = ATG_GRE_CIS: Attagene CIS-FACTORIAL HepG2 Assay for human Glucocorticoid Response Elements (GRE) (AID 2282947); conditions: HepG2 GRE cis-reporter, Attagene multiplex mRNA; actives raise or lower the signal
Method in brief: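 Read-out: fluorescent reporter-transcript fragments separated by capillary electrophoresis after RT-PCR. Transiently transfected HepG2 cells carrying cis-element-driven reporter units were dosed for 24 h; gain or loss of signal fitted against DMSO control.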

[10] = ATG_ISRE_CIS: Attagene CIS-FACTORIAL HepG2 Assay for human Interferon Regulatory Factor 1 (IRF1) binding to an Interferon-Stimulated Response Element (ISRE) (AID 2282948); conditions: HepG2 ISRE cis-reporter (Attagene), mRNA transcription readout; actives raise or lower the signal
Method in brief: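 Endogenous transcription factor activity read as reporter transcript abundance via RT-PCR and capillary electrophoresis. HepG2 cells transiently transfected, 24 h chemical exposure. Gain or loss fitted against DMSO baseline.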

[11] = ATG_M_06_CIS: Attagene CIS-FACTORIAL HepG2 Assay for M06 Transcription Factor (Internal Marker) (AID 2282950); conditions: HepG2 Attagene CIS-FACTORIAL M06 internal marker reporter; actives raise or lower the signal
Method in brief: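 Fluorescence-labelled RT-PCR products from cis-promoter reporter units, cut with HpaI and resolved by capillary electrophoresis, give the signal. Cells are human HepG2, dosed for 24 h. Serves as background control, fitted relative to DMSO.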

[12] = target: Hypoxia-inducible factor 1-alpha (Homo sapiens) (UniProt Q16665); test: ATG_HIF1a_CIS: Attagene CIS-FACTORIAL HepG2 Assay for human Hypoxia Inducible Factor 1 (HIF1A) (AID 2282951); conditions: HepG2 Attagene cis-factorial HIF1a reporter transcription; actives raise or lower the signal
Sequence of Hypoxia-inducible factor 1-alpha (Homo sapiens) (Q16665 whole entry, looked up): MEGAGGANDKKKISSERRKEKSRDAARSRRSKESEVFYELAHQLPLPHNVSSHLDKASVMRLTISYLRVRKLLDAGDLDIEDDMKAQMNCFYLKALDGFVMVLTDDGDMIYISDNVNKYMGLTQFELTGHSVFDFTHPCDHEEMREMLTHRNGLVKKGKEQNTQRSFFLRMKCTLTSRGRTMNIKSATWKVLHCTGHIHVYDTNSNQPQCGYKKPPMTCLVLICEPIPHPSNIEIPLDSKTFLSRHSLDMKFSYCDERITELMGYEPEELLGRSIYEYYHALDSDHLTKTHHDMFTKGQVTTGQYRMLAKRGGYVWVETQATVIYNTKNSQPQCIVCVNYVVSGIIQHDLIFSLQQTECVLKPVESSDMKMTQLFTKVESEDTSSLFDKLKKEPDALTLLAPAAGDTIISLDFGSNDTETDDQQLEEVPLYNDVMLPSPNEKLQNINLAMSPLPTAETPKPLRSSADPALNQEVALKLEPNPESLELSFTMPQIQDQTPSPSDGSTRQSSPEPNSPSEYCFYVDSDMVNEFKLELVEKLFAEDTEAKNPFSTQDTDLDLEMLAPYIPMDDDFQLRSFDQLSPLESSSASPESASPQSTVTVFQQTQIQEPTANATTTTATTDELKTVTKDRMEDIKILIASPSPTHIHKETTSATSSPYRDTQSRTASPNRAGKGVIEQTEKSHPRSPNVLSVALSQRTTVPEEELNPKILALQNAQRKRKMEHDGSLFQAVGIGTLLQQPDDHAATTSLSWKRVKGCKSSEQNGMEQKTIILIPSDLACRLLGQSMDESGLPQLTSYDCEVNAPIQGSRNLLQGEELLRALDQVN
Method in brief: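 Cis-element reporter constructs were transiently transfected into HepG2 cells, which were treated for 24 h; reporter RNA was reverse-transcribed, amplified, labelled and resolved by capillary electrophoresis.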

[13] = target: Hepatocyte nuclear factor 6 (Homo sapiens) (UniProt Q9UBC0); test: ATG_HNF6_CIS: Attagene CIS-FACTORIAL HepG2 Assay for human Hepatocyte Nuclear Factor 6 (HNF6) (AID 2282952); conditions: HepG2 Attagene cis-factorial HNF6 reporter transcription; actives raise or lower the signal
Sequence of Hepatocyte nuclear factor 6 (Homo sapiens) (Q9UBC0 whole entry, looked up, the tested form may be a part): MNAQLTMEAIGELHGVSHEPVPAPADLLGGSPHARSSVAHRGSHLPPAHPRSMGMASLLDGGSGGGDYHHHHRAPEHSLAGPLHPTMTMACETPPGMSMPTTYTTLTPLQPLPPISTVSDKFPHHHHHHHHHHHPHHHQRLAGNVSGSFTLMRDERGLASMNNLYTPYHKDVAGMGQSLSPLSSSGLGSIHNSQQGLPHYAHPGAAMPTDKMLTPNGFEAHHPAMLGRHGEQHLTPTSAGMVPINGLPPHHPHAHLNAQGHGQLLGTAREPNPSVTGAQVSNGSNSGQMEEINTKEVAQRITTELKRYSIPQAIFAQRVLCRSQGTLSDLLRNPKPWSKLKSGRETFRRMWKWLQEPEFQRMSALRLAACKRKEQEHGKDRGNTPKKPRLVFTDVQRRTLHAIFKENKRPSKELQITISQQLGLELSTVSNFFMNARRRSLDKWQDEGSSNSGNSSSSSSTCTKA
Method in brief: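 Readout: fluorescent reporter-transcript fragments resolved by capillary electrophoresis after RT-PCR, reflecting endogenous factor activity in transfected HepG2. Exposure 24 h. Gain or loss of signal fitted bidirectionally against DMSO.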

[14] = target: Heat shock factor protein 1 (Homo sapiens) (UniProt Q00613); test: ATG_HSE_CIS: Attagene CIS-FACTORIAL HepG2 Assay for human Heat Shock Transcription Factor 1 (HSE) (AID 2282953); conditions: HepG2 HSE cis-reporter, Attagene RNA transcription; actives raise or lower the signal
Sequence of Heat shock factor protein 1 (Homo sapiens) (Q00613 whole entry, looked up): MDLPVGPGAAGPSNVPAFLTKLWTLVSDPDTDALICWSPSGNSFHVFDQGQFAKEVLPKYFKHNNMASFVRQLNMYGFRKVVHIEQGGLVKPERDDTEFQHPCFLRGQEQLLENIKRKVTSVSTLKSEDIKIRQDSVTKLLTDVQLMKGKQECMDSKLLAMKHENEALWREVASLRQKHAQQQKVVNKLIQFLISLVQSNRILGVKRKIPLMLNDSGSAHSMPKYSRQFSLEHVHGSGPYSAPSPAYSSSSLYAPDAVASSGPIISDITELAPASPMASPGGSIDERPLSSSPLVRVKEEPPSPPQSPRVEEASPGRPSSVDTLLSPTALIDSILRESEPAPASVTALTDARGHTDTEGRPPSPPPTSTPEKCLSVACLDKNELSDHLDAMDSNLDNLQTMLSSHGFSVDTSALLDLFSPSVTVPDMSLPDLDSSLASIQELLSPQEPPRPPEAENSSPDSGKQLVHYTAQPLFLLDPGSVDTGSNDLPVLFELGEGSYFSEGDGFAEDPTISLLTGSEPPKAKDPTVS
Method in brief: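 After a 24 h incubation with test chemical, transfected HepG2 cells were harvested for RNA; reporter transcripts were measured by RT-PCR and capillary electrophoresis. Values reflect gain or loss of signal relative to DMSO.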

[15] = ATG_MRE_CIS: Attagene CIS-FACTORIAL HepG2 Assay for human Metal Responsive Element (MRE) (AID 2282954); conditions: HepG2 MRE cis-reporter transcription, Attagene multiplex; actives raise or lower the signal
Method in brief: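 RT-PCR/capillary electrophoresis readout of reporter mRNA, 24 h post-dosing, in HepG2 cells transfected with multiplexed cis-regulated reporter constructs. Gain or loss of signal fitted bidirectionally against DMSO baseline.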

[16] = ATG_PBREM_CIS: Attagene CIS-FACTORIAL HepG2 Assay for human Phenobarbital-responsive Enhancer Module (PBREM) (AID 2282955); conditions: HepG2 PBREM cis-reporter, Attagene multiplexed transcription; actives raise or lower the signal
Method in brief: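 Multiplexed cis-reporter readout in human hepatoma HepG2 cells; PBREM-regulated transcript quantified after 24 h exposure by fluorescent RT-PCR fragment analysis. Signal changes up or down fitted relative to DMSO.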

[17] = ATG_M_32_CIS: Attagene CIS-FACTORIAL HepG2 Assay for M32 Transcription Factor (Internal Marker) (AID 2282949); conditions: HepG2 Attagene cis-factorial M32 reporter, mRNA; actives raise or lower the signal;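 note: background control marker of the multiplexed CIS panel rather than a real target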
Method in brief: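 Using DMSO as baseline, bidirectional curve fits were applied to reporter mRNA signals. These came from transiently transfected HepG2 cells exposed for 24 h, with RNA analysed by RT-PCR, FAM primer extension, HpaI digestion and CE.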

[18] = ATG_ERE_CIS: Attagene CIS-FACTORIAL HepG2 Assay for Estrogen Response Element (ERE) (AID 2282940); conditions: HepG2 ERE cis-reporter, Attagene RNA transcript; actives raise or lower the signal
Method in brief: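 HepG2, transient cis-reporter units, 24 h exposure. RNA isolated, oligo(dT) RT, reporter-specific PCR, FAM extension, HpaI cut, CE detection. Gain/loss-of-signal vs DMSO.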

[19] = ATG_FoxO_CIS: Attagene CIS-FACTORIAL HepG2 Assay for human Forkhead box O (FoxO) (AID 2282943); conditions: HepG2 Attagene cis-reporter, FoxO element, mRNA; actives raise or lower the signal
Method in brief: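 HepG2 cells transiently transfected with cis-element-driven reporter units report endogenous FoxO activity. After 24 h chemical exposure, reporter mRNA quantified by RT-PCR, fluorescent labeling, HpaI digestion and capillary electrophoresis; bidirectional fit versus DMSO.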

[20] = target: Bile acid receptor (Homo sapiens) (UniProt Q96RI1); test: ATG_IR1_CIS: Attagene CIS-FACTORIAL HepG2 Assay for human Nuclear Receptor Subfamily 1 Group H Member 4 (NR1H4), IR1 submotif (AID 2282946); conditions: IR1 reporter transcription, actives raise or lower the signal
Sequence of Bile acid receptor (Homo sapiens) (Q96RI1 whole entry, looked up): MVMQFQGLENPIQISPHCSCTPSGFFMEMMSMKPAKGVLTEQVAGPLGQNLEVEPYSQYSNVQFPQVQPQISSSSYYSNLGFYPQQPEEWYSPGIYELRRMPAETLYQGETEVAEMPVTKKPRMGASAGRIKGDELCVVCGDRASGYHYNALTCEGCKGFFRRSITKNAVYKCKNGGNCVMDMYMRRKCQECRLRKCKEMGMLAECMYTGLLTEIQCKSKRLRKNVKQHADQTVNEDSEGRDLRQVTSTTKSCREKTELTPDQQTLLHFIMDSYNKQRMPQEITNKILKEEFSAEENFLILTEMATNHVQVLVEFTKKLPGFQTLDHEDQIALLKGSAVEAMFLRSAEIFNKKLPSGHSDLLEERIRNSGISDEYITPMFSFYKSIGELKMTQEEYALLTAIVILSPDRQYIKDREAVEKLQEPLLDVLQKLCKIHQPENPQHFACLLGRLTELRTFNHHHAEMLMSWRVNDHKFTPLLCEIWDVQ
Method in brief: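 Fluorescence of capillary-separated, HpaI-digested RT-PCR reporter products gave IR1-element mRNA induction in HepG2 cells 24 h after dosing. Endogenous transcription factors drove the cis-regulated reporters; activity was fitted bidirectionally against DMSO.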

Measured: AC50

[O-]n1ccccc1=S.[O-]n1ccccc1=S.[Zn+2]
active: [1] 0.976 µM | [10] 1.07 µM | [14] 0.937 µM | [15] 0.923 µM
inactive: [2] | [3] | [4] | [5] | [6] | [7] | [8] | [9] | [11] | [12] | [13] | [16]

CN1CCOCC1
inactive: [1] | [2] | [3] | [4] | [5] | [6] | [7] | [9] | [10] | [11] | [12] | [13] | [14] | [15] | [16]
active: [17] 100 µM

COCCOC(=O)c1ccccc1C(=O)OCCOC
inactive: [1] | [2] | [3] | [4] | [5] | [6] | [7] | [8] | [10] | [17] | [11] | [12] | [13] | [14] | [15] | [16]

CCCC(=O)C(CC)Sc1ccoc1C (stereo not drawn)
inactive: [1] | [2] | [3] | [5] | [6] | [19] | [7] | [8] | [10] | [17] | [11] | [12] | [13] | [14] | [15] | [16]
active: [18] 88.9 µM

O=CCc1ccccc1
inactive: [1] | [2] | [3] | [5] | [6] | [19] | [7] | [8] | [20] | [10] | [17] | [11] | [12] | [13] | [14] | [15]

C=Cc1ccc(C(C)(C)C)cc1
inactive: [1] | [2] | [3] | [5] | [6] | [7] | [8] | [20] | [10] | [17] | [11] | [12] | [13] | [14] | [15] | [16]

CC(=O)O[C@@H]1C[C@@H]2CC[C@@]1(C)C2(C)C
inactive: [1] | [3] | [4] | [5] | [6] | [7] | [8] | [20] | [9] | [10] | [17] | [11] | [12] | [14] | [15] | [16]

N#Cc1cscn1
inactive: [1] | [3] | [4] | [5] | [6] | [19] | [7] | [8] | [20] | [10] | [17] | [11] | [12] | [14] | [15] | [16]

CCCCCCCCCCCCN1CCCCCC1=O
inactive: [3] | [4] | [5] | [6] | [7] | [8] | [20] | [9] | [10] | [17] | [11] | [12] | [13] | [15]
active: [1] 16.3 µM | [14] 15.8 µM

CCCCC1CCC(O)CC1 (stereo not drawn)
inactive: [1] | [3] | [4] | [5] | [6] | [19] | [7] | [8] | [20] | [10] | [17] | [11] | [12] | [13] | [14] | [15] | [16]

CC1=CC[C@@]23C[C@@H]1C(C)(C)[C@@H]2CC[C@H]3C
inactive: [1] | [3] | [4] | [5] | [6] | [7] | [8] | [9] | [10] | [11] | [12] | [13] | [14] | [15] | [16]
active: [19] 157 µM

CCO/C=C1\N=C(c2ccccc2)OC1=O
inactive: [1] | [2] | [3] | [5] | [6] | [7] | [9] | [10] | [17] | [11] | [12] | [13] | [14] | [15] | [16]

C=C(C)[C@H]1CC=C(C)C(=O)C1
inactive: [1] | [2] | [3] | [5] | [6] | [7] | [8] | [9] | [10] | [17] | [11] | [12] | [13] | [14] | [15]

COC(=O)c1ccc([N+](=O)[O-])cc1
inactive: [1] | [3] | [5] | [6] | [7] | [8] | [20] | [9] | [10] | [17] | [11] | [12] | [13] | [14] | [15]
